From PubChem
Mtb betalactam: beta-lactam sensitization of Mtb H37Rv, H37Rv | M. tuberculosis H37Rv growth with meropenem, percent inhibition | hit rate 0.27% among 330,000 | inhibition, % at 25 µM | AID 434955, 2010; call rule not given here;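 also: growth measured after seven days incubation then overnight dye step; 0% = bacteria only wells and 100% = bacteria with antibiotic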
GDH-TPI counter: GDH-TPI coupling enzyme inhibitors, primary screen, artefact control for M. tuberculosis FBA inhibitor project, biochemical, absorbance, full deck; GDH-TPI coupled enzyme counterscreen, NADH absorbance; inhibition, % at 4.8 µM; hit rate 1.2% among 360,000; AID 588335, 2011; in the data active = inhibition above about 30%;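 also: 0% = DMSO wells and 100% = wells lacking the enzyme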
VHR inh abs: VHR1 phosphatase inhibitors, primary screen, biochemical, absorbance, uHTS; recombinant VHR phosphatase, pNPP absorbance; inhibition, % at 13.3 µM; hit rate 0.52% among 290,000; in the data active = inhibition above about 50%
Target sequence (P51452 whole entry, looked up): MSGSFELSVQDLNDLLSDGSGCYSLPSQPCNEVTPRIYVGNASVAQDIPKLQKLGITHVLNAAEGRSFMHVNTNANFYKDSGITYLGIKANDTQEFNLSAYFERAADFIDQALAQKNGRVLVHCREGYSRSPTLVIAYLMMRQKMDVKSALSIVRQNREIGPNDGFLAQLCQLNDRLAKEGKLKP
Mtb hypoxia inh: PubChem AID 1159583; M. tuberculosis hypoxia-regulated fluorescent reporter, fluorescence; fluorescence inhibition, % (no concentration beside the values); hit rate 0.1% among 300,000; in the data active = fluorescence inhibition mostly above about 23%, no sharp cut-off; inactive = mostly below about 17%
FBA Mtb inh: Mtb FBA enzyme inhibitors, primary screen, biochemical, fluorescence, strain H37Rv; hit rate 2.3% among 360,000; inhibition, % at 1 µM; purified M. tuberculosis FBA, fluorescence read-out; in the data active = inhibition above about 27%;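 also: 0% = vehicle and 100% = reference inhibitor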
Target sequence (P9WQA3 whole entry, looked up): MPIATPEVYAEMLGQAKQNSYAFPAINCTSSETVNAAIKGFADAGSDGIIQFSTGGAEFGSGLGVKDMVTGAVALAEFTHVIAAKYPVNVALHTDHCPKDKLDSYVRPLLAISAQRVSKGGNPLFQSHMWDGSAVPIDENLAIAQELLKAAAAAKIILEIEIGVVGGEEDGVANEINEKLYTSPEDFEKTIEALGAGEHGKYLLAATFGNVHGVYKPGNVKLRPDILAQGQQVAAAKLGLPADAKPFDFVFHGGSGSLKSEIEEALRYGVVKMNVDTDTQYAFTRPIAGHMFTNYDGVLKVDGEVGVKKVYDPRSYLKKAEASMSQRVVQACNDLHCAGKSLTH
* hit, by the source's call; · = not tested or not shown; + = active, no number. An excerpt weighted towards active compounds, which were near 3.6% of everything screened.

SMILES	Mtb betalactam	GDH-TPI counter	VHR inh abs	Mtb hypoxia inh	FBA Mtb inh
CSc1ccc(/C=N/NC(=O)c2ccccc2Cl)cc1	8	72*	-3	·	8
COc1ccccc1C=NNC(=O)c1ccc(N(C)S(=O)(=O)c2ccccc2)cc1	·	·	·	3	·
COc1cc(/C=N/Nc2nc(N3CCCC3)nc(N3CCCC3)n2)ccc1O	·	35*	17	·	5
CC(C)CC1NC(=O)C(CO)NC(=O)c2cc([N+](=O)[O-])cc(I)c2OCCC(C(N)=O)NC1=O (configuration not stated)	·	·	·	-3	·
O=c1[nH]c(/C=C\c2cccc(O)c2)nc(O)c1[N+](=O)[O-]	3	35*	-12	0	-7
CCCC(=C1c2ccccc2C(=O)N1c1ccccc1)c1cnc(OC)nc1	·	·	·	-2	·
COC(=O)C1=C(C(=O)OC)C2N(Cc3ccccc3)c3ccccc3[C@@]23CC(C(=O)OC)N(C(=O)CC(C)C)C3=N1 (some centres not stated)	·	·	·	9	·
NC(=NOC(=O)CCCOc1ccccc1)c1ccc(Br)cc1	·	·	·	-4	·
CN(C)/C=C1/C=C(c2ccccc2)OC1=O	20	33*	3	-10	2
CCC(=O)Nc1ccc(-c2nnc(-c3ccccc3)o2)cc1	34	1	19	·	+
CN1CCN(C(=O)C2=CC(C3CCCCC3)CC(OCCCCO)O2)CC1 (configuration not stated)	·	·	·	8	·
CC(C1CC2CCC1C2)n1c(COc2ccccc2F)nnc1SCC(N)=O (configuration not stated)	-2	-5	0	·	+
Cc1cc(=O)oc(C)c1C(=O)NCC(C)NC(=O)c1c(C)cc(=O)oc1C (configuration not stated)	2	8	54*	2	0
O=C(NCc1ccc(Cl)cc1)C(=O)N/N=C/c1ccc(Br)cc1	0	-4	52*	·	3
Cc1ccccc1-n1nc2c(c1NC(=O)/C=C\c1ccc3c(c1)OCO3)CSC2	0	32*	4	4	2
CCOC(=O)c1nc2sc(C)c(C)c2c(=O)[nH]1	0	14	23	4	126*
O=C(/C=C(\c1ccc(Cl)cc1)n1cncn1)c1ccc(Cl)cc1	51	5	0	36*	2
COC(=O)C(=NOCc1ccc(C#N)cc1)c1c(C)nn(C)c1C	·	·	·	-4	·
CCOC(=O)c1cnc2c([N+](=O)[O-])cnn2c1C	0	37*	-7	-5	0
COc1cc(C=NO)ccc1OCc1ccc(C(=O)O)cc1	·	·	·	7	·
CCN(CC)C(=O)c1ccccc1NS(C)(=O)=O	3	-1	-27	5	-1
COc1ccc(Br)cc1CNC(=O)Cn1nc(C)n2cccc2c1=O	-7	-2	56*	-6	1
Cc1ccc(CN2CCN(N=Cc3cc(Br)cc(Br)c3O)CC2)cc1	·	·	·	7	·
Cc1ccc(-n2c([S-])c(C(=O)NC(C)c3ccccc3)[n+]3ccccc23)cc1 (configuration not stated)	1	4	33	-4	1
Nc1nc(-c2ccc(Cl)cc2)cc(C(F)(F)F)n1	5	-5	-4	2	3
SMILES	Mtb betalactam	GDH-TPI counter	VHR inh abs	Mtb hypoxia inh	FBA Mtb inh
Cn1cc(/C=C(\NC(=O)c2ccccc2)C(=O)NCCCN2CCOCC2)c2ccccc21	11	33*	-4	6	2
CC(C)(C)OC(=O)NC(Cc1ccccc1)C(=O)NC(CO)C(O)C1CC1C(=O)N1CCCC1 (configuration not stated)	·	·	·	9	·
CC(C)n1c(=N)c(C(=O)NCCc2ccccc2)cc2c(=O)n3ccccc3nc21	-5	12	47	5	+
O=C(C(=C([O-])c1ccccc1)[n+]1ccc2ccccc2c1)c1ccccc1	·	·	·	-1	·
CCOc1ccc(OCCCC(=O)N(C)CC(=O)Nc2ccccc2Br)cc1	-9	-1	·	20	-2
Cc1cc2nc(C)n(CCCN)c2cc1C	1	14	51*	18	-1
Cc1ccc(C(=O)/C=C/Nc2cccc([N+](=O)[O-])c2)o1	0	19	1	-3	-4
Cc1cc(C)nc(NC(=O)c2cnc3sccn3c2=O)n1	0	46*	11	6	4
CCc1c(C)c2cc(Cl)c(O)c(CN(C)C)c2oc1=O	19	32*	13	10	·
COc1ccc(-c2cc(-c3ccc(O)cc3)nc(N)c2C#N)cc1	70	4	8	7	49*
O=C(N/N=C\C=C\c1ccc2c(c1)OCO2)c1cccnc1	2	54*	-1	·	1
NC(=S)N/N=C1\CC(c2ccc3c(c2)OCCCO3)Oc2ccc(F)cc21 (configuration not stated)	-14	45*	-9	·	0
CC(=O)c1cccc(NC(=O)N2CCCC2C(=O)Nc2ccc3c(c2)OCO3)c1 (configuration not stated)	-3	12	57*	9	1
Cc1cc(Nc2ccc(Cl)cc2)n2ncnc2n1	5	5	22	-1	5
COC(=O)C1=C(c2ccc(F)cc2OCc2ccccc2)CC2CCC1N2C(=O)NC(C)C (configuration not stated)	·	·	·	3	·
CC(=NNC(=O)CSCc1cccc(Br)c1)c1ccc([N+](=O)[O-])cc1	·	·	·	12	·
O=C(/C(=C\c1ccccc1)c1nc2ccccc2[nH]1)c1ccc(Cl)cc1	8	11	10	20	1
COc1ccc(-c2sc3ccccc3c2C#CCO)cc1	93	8	17	·	17
CC(=NNC(=O)CNC(=O)c1ccccc1)c1ccc(C)cc1	·	·	·	-1	·
COc1ccc(CCn2c(C3CCCCC3)nc3c(c(=O)c4ccccc4n3C)c2=O)cc1	82	1	16	-1	-1
COC(=O)c1ccc(CNC(=O)c2ccc(OCC(=O)N3CCOCC3)c(OC)c2)cc1	-2	-10	·	0	3
COc1ccc2sc(-c3ccc(S(C)(=O)=O)cc3)c(C(=O)NCCCN3CCCC3=O)c2c1	5	32*	·	0	5
CN(CCO)S(=O)(=O)c1ccc2c(c1)C(=NNC(N)=O)c1cc(S(=O)(=O)N(C)CCO)ccc1-2	-5	56*	-11	-1	3
CC(/C=N/NC(=O)c1nnn(-c2nonc2N)c1CN(C)C)=C\c1ccco1	-2	35*	13	·	2
COc1ccc(OC)c(C=NNC(=O)CNC(=O)c2ccc(S(=O)(=O)N3CCCC3)cc2)c1	·	·	·	3	·
CC(=O)c1ccc(Nc2c3c(nc4ccccc24)CCCC3)cc1	33	37*	21	7	3
